# Test results as given in article PMC4552634, “A New Set of Chemical Starting Points with Plasmodium falciparum Transmission-Blocking Potential for Antimalarial Drug Discovery” (PLoS ONE, 2015).
# Among all 13,000 compounds or so, about 3,200 (25%) showed an effect of 50% or more. Some of the results follow.
# System: P. falciparum stage V gametocytes
# Parameters: BacTiter-Glo ATP luminescence viability of purified stage V gametocytes in 384-well plates, per cent inhibition versus DMSO
# Settings: 48 h, 5 µM; inhibitor
row,SMILES,% Inhibition
1,COc1cc2c(cc1O)[C@@H]1[C@H](O)[C@@H](O)C=C3CCN(C2)[C@H]31 [TCMDC-132036],63.23%
2,CN(C)CCCn1cncc1-c1ccc2ncnc(Nc3ccc(OCc4ccccc4)cc3)c2c1 [TCMDC-138088],1.652%
3,CCc1cn2c3c(cc(C(=O)N[C@@H](Cc4ccccc4)[C@H](O)CNC4CCCC4)cc13)N(C)S(=O)(=O)CC2 [TCMDC-135803],56.31%
4,CC(C)(C)c1ccc2nc(-c3ccc(C(=O)NCc4cccc(C(F)(F)F)c4)cc3)[nH]c2c1 [TCMDC-140454],18.91%
5,COc1cccc(CN2Cc3ccccc3OC3(CCN(Cc4c[nH]c5cnccc45)CC3)C2)c1 [TCMDC-133378],19.44%
6,Cc1cccc(C(=O)Nc2ccnc(N3CCC(N(C)Cc4ccccc4)CC3)c2)c1 [TCMDC-135001],-20.99%
7,Cc1cc(NC(=O)Nc2cccc(C#N)c2)c2ccccc2n1 [TCMDC-138953],4.681%
8,CNS(=O)(=O)c1ccc(NC(=O)c2cc(-c3cccnc3)nc3ccc(Br)cc23)cc1 [TCMDC-125216],-3.498%
9,Cc1nccn1CCNC(=O)CN1CCC2(CCC1=O)CC(=O)c1ccccc1O2 (centres unmarked) [TCMDC-125379],-42.89%
10,CN(C)CCNCc1nc(-c2ccc3c(Nc4ccc(Cl)cc4F)ccnc3c2)cs1 [TCMDC-138455],16.78%
11,N#Cc1ccc(CN2CCC(Oc3ccc(NC(=O)c4ccsc4)cc3Cl)C2)cc1 (centres unmarked) [TCMDC-133961],27.45%
12,CC1CN(Cc2ccc(-c3ccc(-c4nc5ccc(F)cc5[nH]4)s3)cc2)CC(C)O1 (stereo not drawn) [TCMDC-133819],9.471%
13,Cc1ccc(CNC(=O)[C@H](CCCN)Nc2cc(C)nc(Nc3ccccc3)n2)cc1 [TCMDC-134744],61.85%
14,Cc1cc(OCCCN2CCC(NS(=O)(=O)c3cc(Br)c(Cl)s3)CC2)c2ccccc2n1 [TCMDC-136280],-17.93%
15,CC(=O)Nc1cccc(C(=O)Nc2cccc(-c3ccc(-c4nc5c(C)cccc5[nH]4)cc3)c2)c1 [TCMDC-132136],-12.3%
16,CC(=O)Nc1ccc(C(=O)Nc2cccc(-c3csc(-c4nc5ccccc5[nH]4)c3)c2)cn1 [TCMDC-132405],77.44%
17,CCOc1cc(Cc2cnc(N)nc2N)cc(Br)c1OC [TCMDC-137721],-8.107%
18,c1cc2[nH]c(CCc3nc4cc(C5=NC6CCCCC6N5)ccc4[nH]3)nc2cc1C1=NC2CCCCC2N1 (centres unmarked) [TCMDC-137238],-12.99%
19,O=C(O)CCSSc1cccc[n+]1[O-] [TCMDC-141973],168.8%
20,O=C1OC(c2cc3ccccc3n2S(=O)(=O)c2ccccc2)(c2cc3ccccc3n2S(=O)(=O)c2ccccc2)c2ccccc21 [TCMDC-131245],29.52%
21,Cc1noc(C)c1-c1ccc2c(Nc3ccccc3C(C)(C)C)c(C(=O)NCc3cccc4ccccc34)cnc2c1.Cl [TCMDC-136375],-44.64%
22,COc1ccc(OC)c(C=CC(=O)NC2CCC(CN3CCC(c4c[nH]c5ccccc45)CC3)CC2)c1 (stereo not drawn) [TCMDC-139893],103%
23,N#Cc1cccc(CN(Cc2ccc(Cl)c(Cl)c2)S(=O)(=O)c2cccc([N+](=O)[O-])c2)c1 [TCMDC-141594],51.09%
24,CN1CCCN(Cc2cccc(-c3cccc(NS(=O)(=O)c4cccc5cccnc45)c3)c2)CC1 [TCMDC-136482],22.96%

row,SMILES,% Inhibition
1,CC(C)[C@H](NCC(=O)c1ccccc1)C(=O)O [TCMDC-131333],52.78%
2,Fc1ccccc1COc1ccc(Nc2ncnc3ccc(I)cc23)cc1Cl [TCMDC-138627],9.829%
3,COc1cc(C(=O)N2CCN(C(C)C)CC2)ccc1CN(C)CCCCN1CCN(c2cccc(Cl)c2Cl)CC1 [TCMDC-136506],104.3%
4,CC(C)C(NC(=O)Cc1cccc2ccccc12)C(=O)Nc1cccc(C#N)c1 (stereo not drawn) [TCMDC-125329],-6.888%
5,O=c1[nH]c2c(cc1CNC1CCCCC1)c(-c1cccc(F)c1)nn2-c1ccccc1 [TCMDC-125867],39.49%
6,CCCN(C(=O)c1ccccc1C)c1nnc(-c2cccc(C)c2)s1 [TCMDC-124387],20.16%
7,CCOC(=O)c1ccc(NC(=O)Nc2ccc(-c3ccc(-c4nc5ccc(C(F)(F)F)cc5[nH]4)cc3)cc2)cc1 [TCMDC-133260],23.97%
8,CCOc1cc(C(=O)NCC2CCN(CC3CCCCC3)CC2)ccc1-c1nc2ccc(Cl)cc2[nH]1 [TCMDC-140914],-32.49%
9,O=C(Nc1cccc(-c2cc3ccccc3[nH]2)c1)C1CCN(Cc2ccccc2O)CC1 [TCMDC-124628],-2.419%
10,Cc1ccc(-c2cc3nc4c(c(NCCCn5ccnc5)n3n2)CCC4)cc1 [TCMDC-124390],12.49%
11,CN(CCCCN)Cc1ccc(-c2ccc(Cl)cc2)cc1 [TCMDC-140123],92.64%
12,COc1cc2nc(N3CCC(C(N)=O)CC3)nc(NCc3ccccc3)c2cc1OC [TCMDC-132023],16.05%
13,O=C(Nc1ccccc1)Nc1cccc(-c2nn3c(OCCN4CCCC4)cccc3c2-c2ccncc2)c1 [TCMDC-135539],44.29%
14,CCOC(=O)c1ccc(NC(=O)NCCCC2CCCN(CCCCCNC(=O)/C=C/c3ccc(Cl)c(Cl)c3)C2)cc1 (centres unmarked) [TCMDC-139516],55.81%
15,N#Cc1ccc(CCNc2nccc(-c3cccc(CN4CCNCC4)c3)n2)cc1 [TCMDC-134845],38.8%
16,Cn1nccc1C(=O)NCCNCc1ccc(-c2ccc(-c3nc4ccccc4[nH]3)s2)cc1.O=C(O)C(F)(F)F [TCMDC-133004],-2.407%
17,CN1CCC(NC(=O)c2cc(Oc3ccc4c(c3)CCN4C(=O)Nc3cccc(C(F)(F)F)c3)ccn2)CC1 [TCMDC-141751],51.02%
18,CC[C@H](NC(=O)c1c(CCCN2CCN(c3ccccc3)CC2)c(-c2ccccc2)nc2cc(O)ccc12)c1ccccc1 [TCMDC-139302],9.444%
19,Cc1nn(-c2ccnc3cc(Cl)ccc23)c(C)c1C(=O)NCc1cc(Cl)cc(Cl)c1 [TCMDC-134231],-2.069%
20,Cc1cc(NC(=O)c2cccs2)ccc1OC1CCN(Cc2ccc(C#N)cc2)C1 (centres unmarked) [TCMDC-133960],27%
21,COc1cccc(-c2ccc(O)c(CNCCc3cccc(F)c3)c2)n1 [TCMDC-124645],3.898%
22,COc1ccc2nccc([C@@H](O)CN3CCC(NC(=O)C(c4cc5ccccc5o4)N4CCN(c5ccccc5OC)CC4)CC3)c2c1 (some centres unmarked) [TCMDC-140991],13.75%
23,CNC(=O)c1cc(S(=O)(=O)Nc2ccc(OC)cc2)cs1 [TCMDC-124815],61.29%
